Measurements taken from PubChem BioAssay (NCI).
Several values for one entry are separate records, joined by “and”; a condition that tells them apart may be missing. Equal values may be shown once. This is part of a sample that, as a whole, favours compounds with a hit. Of some 83,000 tested, about 20% had one in any assay.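 48-hour exposure, single concentration, 96-well plates; percent growth endpoint where 0 means no net growth. Active: below 10.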 A number with no mark means an inactive call. Activity calls are given as the source filed them.

Experiments:
Assay in all cases: NCI-60 one-dose screen, 48 h (100 = growth as untreated, 0 = no growth, -100 = all killed)
HCT-15 colon = details: 10 µM
HT29 colon = details: 10 µM
SNB-75 CNS = details: 10 µM
SNB-19 CNS = details: 10 µM
U251 CNS = details: 10 µM
PC-3 prostate = details: 10 µM
SK-MEL-5 melanoma = details: 10 µM
LOX IMVI melanoma = details: 10 µM
UACC-62 melanoma = details: 10 µM unless noted
SK-MEL-28 melanoma = details: 10 µM

Row | Structure (SMILES) | growth (HCT-15 colon) | growth (HT29 colon) | growth (SNB-75 CNS) | growth (SNB-19 CNS) | growth (U251 CNS) | growth (PC-3 prostate) | growth (SK-MEL-5 melanoma) | growth (LOX IMVI melanoma) | growth (UACC-62 melanoma) | growth (SK-MEL-28 melanoma)
1 | CC1CCC2(OC1)OC1C(O)C3C4CCC5CC(OC6OC(CO)C(OC7OC(CO)C(O)C(OC8OCC(O)C(O)C8O)C7OC7OC(CO)C(O)C(OC8OC(CO)C(O)C(O)C8O)C7O)C(O)C6O)C(O)CC5(C)C4CCC3(C)C1C2C (stereo unspecified) | 37.3% | -40.5% (active) | -32% (active) | -71.7% (active) | -51.1% (active) | -93.4% (active) | -62.2% (active) | -69.8% (active) |  | 
2 | COC(C(=O)C(O)C(C)O)C1Cc2cc3cc(OC4CC(OC(C)=O)C(OC5CC(O)C(OC)C(C)O5)C(C)O4)cc(O)c3c(O)c2C(=O)C1OC1CC(OC2CC(OC3CC(C)(O)C(OC(=O)C(C)C)C(C)O3)C(O)C(C)O2)C(O)C(C)O1 (stereo unspecified) | 25.1% | -2.06% (active) | -74% (active) | -4.78% (active) | 8.24% (active) | 1.13% (active) | -97.3% (active) | 1.99% (active) | -97% (active) | 
3 | CC/C(=C/c1ccc(OC)cc1OC)[N+](=O)[O-] | -35.9% (active) | -1.29% (active) | 44.9% | 41.6% | 43.5% | 50% | 38.1% | -85.1% (active) | -36.2% (active) | 2.66% (active)
4 | Oc1c(Cl)cc(Cl)c2ccccc12.[Cu+2] | 99.5% | 92.5% | 91% | 121% | 108% | 88.4% | 90.5% | 37.7% | 109% | 116%
5 | COc1cc2c(c(OC)c1OC)-c1ccc(O)c(=O)cc1[C@@H](NC(C)=O)CC2 | 38.3% | 29.9% | 67.5% | 38% | 24.6% | 25.2% | 55.8% | 44.1% |  | 68.3%
6 | O=[N+]([O-])c1cc[n+]([O-])c2ccccc12 | -23.1% (active) | -31.4% (active) | -82.2% (active) | -17.6% (active) | -26.3% (active) | -10.8% (active) | -92.5% (active) | -73.7% (active) | -85.2% (active) | -86.9% (active)
7 | O=C1C(=O)c2ccccc2-c2ccccc21 | -69.5% (active) | -16.1% (active) | -100% (active) | -78.6% (active) | -87.8% (active) | -47% (active) | -95.7% (active) | -58.5% (active) |  | -91.2% (active)
8 | O=[P+](O)c1ccccc1 | 108% | 118% | 97.4% | 106% | 104% | 93.6% | 106% | 102% |  | 104%
9 | Oc1ccccc1-c1ccccc1 | 104% and 94.6% | 97% and 98.8% | 97.4% and 79.2% | 101% and 93.4% | 99% and 98.1% | 94.4% and 98.6% | 102% and 97.7% | 92.3% and 108% |  | 112% and 102%
10 | C=C1C(=O)O[C@@H]2C[C@@H](C)[C@@H]3C=CC(=O)[C@@]3(C)[C@@H](O)[C@H]12 | -83.7% (active) | -66% (active) | -94.8% (active) | -63.7% (active) | -100% (active) | -62% (active) | -93.5% (active) | -97% (active) | -61.4% (active) | 
11 | COS(=O)(=O)c1ccccc1 | 108% | 110% | 95.2% | 110% | 96.4% | 102% | 108% | 102% |  | 113%
12 | CC[C@@]1(O)C[C@H](OC2CC(N(C)C)C(O)C(C)O2)c2c(cc3c(c2O)C(=O)c2c(O)ccc(O)c2C3=O)[C@H]1C(=O)OC (stereo partly specified) | -43% (active) | -20.5% (active) | -88% (active) | -36.9% (active) | -90.8% (active) | -57.4% (active) | -100% (active) | -85.1% (active) | -91.4% (active) | 
13 | O=[N+]([O-])c1ccc(N2CCOCC2)c2c1no[n+]2[O-] | -19.3% (active) | -29.3% (active) | -15.5% (active) | 28.8% | 2.99% (active) | 10.9% | 25.4% | -14.3% (active) | -24.9% (active) | 49.3%
14 | C/C1=C\[C@H](C)C[C@H](C)OC(=O)C[C@H](c2ccc(O)cc2)NC(=O)[C@@H](Cc2c(Br)[nH]c3ccccc23)N(C)C(=O)[C@H](C)NC(=O)[C@@H](C)C1 | -38.1% (active) | -33.5% (active) | -76.4% (active) | -21.9% (active) | -50.6% (active) | -59.6% (active) | -74.5% (active) | -32.7% (active) |  | 
15 | COC12C(COC(N)=O)C3=C(C(=O)C(C)=C(N)C3=O)N1CC1C2N1C (stereo unspecified) | 33.2% | 8.04% (active) | 32.9% | 39.1% | 43% | 47% | 11.6% | 28.3% | 46.3% | 
16 | Oc1c(I)cc(I)cc1I | 108% | 107% | 87.9% | 96.3% | 106% | 93.1% | 98.1% |  | 102% | 101%
17 | C[C@@H]1C[C@@H]([C@H](O)CC2CC(=O)NC(=O)C2)C(=O)[C@@H](C)C1 | 8.36% (active) | 3.76% (active) | 8.07% (active) | 10.5% | 3.25% (active) | 8.32% (active) | 0.54% (active) | -10.7% (active) | 5.43% (active) | -13.1% (active)
18 | Cc1cc(C)c(C[N+](C)(C)C)c(C)c1C | 7.64% (active) | 3.52% (active) | 8.87% (active) | 16.1% | 1.76% (active) | 14.3% | 5.57% (active) | -28.2% (active) |  | -9.07% (active)
19 | Cc1ccc(C(=O)C2C(c3ccccc3)N2C2CCCCC2)cc1 (stereo unspecified) | 99.3% and 89.8% | 111% and 84.9% | 97.5% and 88.8% | 105% and 94% | 106% and 93.1% | 98% and 83% | 88.1% and 99% | 99.9% and 98.1% |  | 105% and 102%
20 | CC(C)(C)OOC(=O)/C=C\C(=O)OOC(C)(C)C | 106% | 105% | 98.5% | 91.9% | 99.2% | 95.4% | 106% | 107% | 94.7% | 109%
21 | O=C(O)c1cc(Cc2ccc(O)c(C(=O)O)c2)ccc1O (tested in a mixture with another compound) | 49.4% | 25% | 51.2% | 85.6% | 70.4% | -31.5% (active) | 71.3% | -47.3% (active) | 69.5% | 84.6%
22 | CN(CCCl)c1ccc(/C=C/C2=[N+](C)c3ccccc3C2(C)C)cc1 | 101% | 5.58% (active) | 38.9% | 42.5% | 13.1% | 5.9% (active) | 21.8% | 16.9% |  | 40.1%
23 | O=[N+]([O-])/C=C/c1ccc(Cl)cc1[N+](=O)[O-] | -37.1% (active) | -91.6% (active) | 55.4% | 71.8% | -39.8% (active) | 46.4% | 81.4% | -94.1% (active) | 73.7% | 85%
24 | CCOP(=O)(OCC)C(O)c1ccccc1Cl (stereo unspecified) | 88.8% | 105% | 98.5% | 105% | 99.5% | 98.3% | 103% | 97.9% | 108% | 114%
25 | CC(=O)Nc1c2sscc-2n(C)c1=O | -100% (active) | -76.2% (active) | -98.3% (active) | -100% (active) | -100% (active) | -95.9% (active) | -100% (active) | -98.3% (active) |  | 
